Results filed as inconclusive are left out. Activity calls are given as the source filed them. How the source made its calls, unless noted: active means hit-call score of the fitted dose curve at least 0.9, where 1 is the maximum; inactive means score below 0.9.
What was measured:
[1] = ACEA_ER_80hr: ACEA Biosciences xCELLigence Real-Time Cell Analysis on Estrogen Receptor Agonism for Proliferation (AID 2282667; active means hit-call score of the fitted dose curve at least 0.9, where 1 is the maximum); conditions: T47D proliferation, impedance (xCELLigence), 80 h
Procedure, shortened: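 Cell-growth kinetics were measured by impedance in T47D cells treated continuously with compound (top 100 uM final, 1:4 steps, 8 points). Activity at 80 h was scored as signal gain over the DMSO baseline.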

[2] = APR_HepG2_NuclearSize_24hr: Apredica 24-hour HepG2 Assay for Nuclear Size (AID 2282907); conditions: high-content imaging, actives raise or lower the signal
Procedure, shortened: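 HepG2 cells exposed 24 h to compounds at 0.39–200 uM (0.5% DMSO), fixed, Hoechst 33342 stained and imaged at 20x; nuclear diameter measured by automated image analysis, fitted bidirectionally against DMSO controls.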

[3] = APR_HepG2_CellLoss_24hr: Apredica 24-hour HepG2 Assay for Cell Loss (AID 2282908); conditions: high-content imaging
Procedure, shortened: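 HepG2 cells exposed 24 hr to 0.39–200 uM compound in duplicate at 0.5% v/v final DMSO. Cells fixed in 3.7% formaldehyde and Hoechst 33342-stained. Cell number came from nuclear imaging at 20x. Bidirectional fit versus DMSO.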

[4] = APR_HepG2_MicrotubuleCSK_24hr: Apredica 24-hour HepG2 Assay for Microtubule CSK Stabilty (AID 2282909); conditions: HepG2 microtubule cytoskeleton imaging, actives raise or lower the signal
Procedure, shortened: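 HepG2 cells were treated 24 hr with compound at 0.39–200 uM in duplicate (0.5% DMSO final), then fixed and permeabilized. Alpha-tubulin immunofluorescence was imaged by high-content microscopy, with bidirectional fitting against DMSO and taxol as positive control.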

[5] = APR_HepG2_MitoticArrest_24hr: Apredica 24-hour HepG2 Assay for Mitotic Arrest (AID 2282910); conditions: high-content imaging, actives raise or lower the signal
Procedure, shortened: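 Compounds are dosed onto HepG2 cells across ten concentrations up to 200 uM for 24 hr. Cells are then fixed in 3.7% formaldehyde, permeabilised, and labelled for phospho-histone H3 and nuclei; images are scored by cell cycle analysis and fitted bidirectionally relative to DMSO.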

[6] = APR_HepG2_MitoMembPot_24hr: Apredica 24-hour HepG2 Assay for Mitochondrial Membrane Potential (AID 2282911); conditions: imaging, actives raise or lower the signal
Procedure, shortened: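 Human hepatoma HepG2 cultures received ten compound concentrations up to 200 uM for 24 hr. Membrane-potential dye signal, captured by automated fluorescence microscopy, was scored for gain or loss against DMSO controls.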

[7] = APR_HepG2_MitoMass_24hr: Apredica 24-hour HepG2 Assay for Mitochondrial Mass (AID 2282912); conditions: high-content imaging, actives raise or lower the signal
Procedure, shortened: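 HepG2 cells exposed 24 hr to 0.39–200 uM compound, 0.5% v/v DMSO, in duplicate. Stained before fixation with 250 nM MitoTracker Red CMXRos for 30 min, then imaged at 20x with Hoechst nuclei. Fitted in both directions against DMSO.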

[8] = APR_HepG2_p53Act_24hr: Apredica 24-hour HepG2 Assay for p53 Activation (AID 2282913); conditions: high-content imaging, actives raise or lower the signal;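 further: p53 protein immunofluorescence averaged per cell in HepG2 with Hoechst nuclei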
Procedure, shortened: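 Automated fluorescence imaging quantifies p53 immunostaining in HepG2 cells after a 24 hr exposure (0.39–200 uM, duplicate, 0.5% DMSO). Nuclei are located by Hoechst 33342 staining.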

[9] = APR_HepG2_CellCycleArrest_72hr: Apredica 72-hour HepG2 Assay for Cell Cycle Arrest (AID 2282914); conditions: high-content imaging, actives raise or lower the signal
Procedure, shortened: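 Cell cycle arrest in HepG2 was scored from nuclear DNA content after 72 hr compound treatment (0.39–200 uM). Activity, either gain or loss, was fitted against the DMSO baseline.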

[10] = APR_HepG2_CellLoss_72hr: Apredica 72-hour HepG2 Assay for Cell Loss (AID 2282915); conditions: high-content imaging
Procedure, shortened: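 Cell number comes from Hoechst 33342-labelled nuclei, imaged at 20x after 3.7% formaldehyde fixation. Dosing was 0.39–200 uM, ten concentrations in duplicate, 0.5% DMSO final, for 72 h. Bidirectional fit relative to DMSO baseline.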

[11] = APR_HepG2_P-H2AX_72hr: Apredica 72-hour HepG2 Assay for H2AX Phosphorylation (AID 2282916); conditions: imaging, actives raise or lower the signal;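 further: phospho-histone H2A.x immunostain intensity per cell marking DNA damage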
Procedure, shortened: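 HepG2 cells treated 72 h at 0.39–200 uM, 0.5% DMSO final, duplicates. Formaldehyde-fixed, Triton-permeabilised, immunostained for phospho-H2A.x with Hoechst; fluorescence imaged at 20x, bidirectional fit versus DMSO.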

[12] = APR_HepG2_MitoMembPot_72hr: Apredica 72-hour HepG2 Assay for Mitochondrial Membrane Potential (AID 2282917); conditions: imaging, actives raise or lower the signal
Procedure, shortened: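 Membrane potential read by MitoTracker Red CMXRos (250 nM, 30 min, pre-fixation) fluorescence imaging of HepG2 after 72 hr exposure. Ten concentrations, 0.39–200 uM, duplicate wells, 0.5% DMSO; fitted in both directions against DMSO baseline.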

[13] = APR_HepG2_MitoticArrest_72hr: Apredica 72-hour HepG2 Assay for Mitotic Arrest (AID 2282918); conditions: high-content imaging, actives raise or lower the signal
Procedure, shortened: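 Mitotic arrest in HepG2 is scored from phospho-histone H3 staining after 72 hr dosing across 0.39–200 uM, with DMSO at 0.5% v/v. Nuclei are identified by Hoechst 33342 and fluorescence intensity is quantified per cell.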

[14] = APR_HepG2_MicrotubuleCSK_72hr: Apredica 72-hour HepG2 Assay for Microtubule CSK Stabilty (AID 2282919); conditions: HepG2 microtubule cytoskeleton, high-content imaging, actives raise or lower the signal
Procedure, shortened: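 Read-out is tubulin fluorescence intensity from high-content imaging of HepG2 cells, with nuclei identified by Hoechst 33342. Treatment lasts 72 h at 0.39–200 uM, and curves are fitted bidirectionally against the DMSO negative control.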

[15] = APR_HepG2_P-H2AX_24hr: Apredica 24-hour HepG2 Assay for H2AX Phosphorylation (AID 2282920); conditions: high-content imaging, actives raise or lower the signal
Procedure, shortened: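 Signal comes from a FITC-labeled secondary detecting phospho-histone H2A.x in fixed HepG2 cells, quantified by automated imaging at 20x. Dosing ran 24 hr across 0.39–200 uM with 0.5% v/v DMSO.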

[16] = APR_HepG2_StressKinase_72hr: Apredica 72-hour HepG2 Assay for Stress Kinase (AID 2282921); conditions: HepG2 stress kinase (phospho-c-Jun) imaging, actives raise or lower the signal
Procedure, shortened: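 HepG2 cells treated 72 hr with 0.39–200 uM compound, 0.5% v/v DMSO, duplicate wells. After formaldehyde fixation and Triton permeabilization, stained with anti-phospho-c-Jun (1:500) and Cy3 secondary, imaged at 20x. Fitted in both directions against DMSO.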

[17] = APR_HepG2_StressKinase_24hr: Apredica 24-hour HepG2 Assay for Stress Kinase (AID 2282922); conditions: HepG2 stress kinase (phospho-c-Jun) imaging, actives raise or lower the signal
Procedure, shortened: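 HepG2, 24 hr dosing, 0.39–200 uM in duplicate, 0.5% DMSO; formaldehyde fix (3.7%), 0.5% Triton X-100; anti-phospho-c-Jun + Cy3 secondary, Hoechst counterstain; ArrayScan imaging; bidirectional curve fit vs DMSO baseline.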

[18] = APR_HepG2_p53Act_72hr: Apredica 72-hour HepG2 Assay for p53 Activation (AID 2282923); conditions: high-content imaging, actives raise or lower the signal;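 further: average cellular p53 protein immunofluorescence intensity in HepG2 cells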
Procedure, shortened: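 HepG2 cells exposed 72 h to 0.39–200 uM in 0.5% DMSO, duplicates. Fixed, permeabilized cells immunostained for p53 (Cy5) with Hoechst; imaged at 20x, fluorescence analyzed bidirectionally against DMSO.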

[19] = APR_HepG2_MitoMass_72hr: Apredica 72-hour HepG2 Assay for Mitochondrial Mass (AID 2282924); conditions: high-content imaging, actives raise or lower the signal;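 further: MitoTracker Red CMXRos stain intensity per cell imaged as mitochondrial mass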
Procedure, shortened: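 HepG2, 72 hr cmpd, 10 conc 0.39–200 uM in dup, DMSO 0.5% v/v. MitoTracker Red CMXRos 250 nM 30 min pre-fix; formaldehyde 3.7% fix 30 min RT. HCS imaging, gain/loss fit vs DMSO.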

[20] = APR_HepG2_CellCycleArrest_24hr: Apredica 24-hour HepG2 Assay for Cell Cycle Arrest (AID 2282905); conditions: imaging, actives raise or lower the signal;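 further: cell cycle arrest scored as ratio of 2N to 4N nuclear DNA content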
Procedure, shortened: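 Compounds at 0.39–200 uM (0.5% DMSO) for 24 h, then fixed and Hoechst 33342 stained. Cell-cycle analysis of nuclear DNA content by high-content imaging, fitted bidirectionally versus DMSO.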

Measured: AC50

Cc1nc(-c2ccc3c(c2)CCN(CCC2CCC(NC(=O)/C=C/c4ccc(F)cc4)CC2)CC3)no1 (stereo not given)
active: [11] 25.2 µM | [13] 24.2 µM | [16] 16.2 µM | [18] 23.8 µM
not listed: [20]
inactive: all other assays above

Nc1ccc(S(=O)(=O)c2ccc(N)cc2)cc1
not listed: [20]
inactive: all other assays above

C[Si]1(C)O[Si](C)(C)O[Si](C)(C)O[Si](C)(C)O1
not listed: [12] | [20]
inactive: all other assays above

Cc1ccc(C)c(C)c1
not listed: [20]
inactive: all other assays above

COCCOC[C@H](CC1(C(=O)NC2CCC(C(=O)O)CC2)CCCC1)C(=O)Oc1ccc2c(c1)CCC2 (stereo not given in full)
not listed: [12] | [20]
inactive: all other assays above

CCCc1cc(=O)[nH]c(=S)[nH]1
not listed: [1]
inactive: all other assays above

O=C(O)Cc1ccccc1Nc1c(Cl)cccc1Cl
active: [10] 107 µM
not listed: [1] | [12]
inactive: all other assays above

COc1cccc2c1C(=O)c1c(O)c3c(c(O)c1C2=O)C[C@@](O)(C(=O)CO)C[C@@H]3O[C@H]1C[C@H](N)[C@H](O)[C@H](C)O1
active: [5] 1.72 µM | [7] 24.6 µM | [8] 0.276 µM | [9] 3.58 µM | [10] 0.0653 µM | [11] 1.48 µM | [13] 1.37 µM | [14] 0.7 µM | [15] 3.17 µM | [16] 17.6 µM | [17] 8.8 µM | [18] 0.177 µM | [19] 36.6 µM
inactive: [2] | [3] | [4] | [6]

O=C(N[C@@H](Cc1ccccc1)[C@@H](O)C(=O)N1C[C@@H](O)[C@@H](O)C1)c1cc2cc(Cl)ccc2[nH]1
active: [6] 86.4 µM | [9] 91.7 µM | [10] 104 µM | [11] 107 µM | [13] 108 µM | [18] 104 µM
not listed: [1] | [12]
inactive: all other assays above

From PubChem BioAssay (EPA / NIEHS)
